A number with no mark means an inactive call. Inconclusive results are not listed. The source made the active and inactive calls. Unless noted, the call rests on the fitted dose curve; in most records, active means well fitted curve in either direction with a large enough effect (not every such curve was filed as active); inconclusive means small, poorly fitted or top-dose-only effect, or another doubt; inactive means flat fitted curve, though single readings scatter.
How the values were obtained:
[1] = biological target: Lysosomal acid glucosylceramidase (Homo sapiens) (UniProt P04062); assay: Glucocerebrosidase-p2 (AID 348; in the data active means potency below about 10 µM; further: potency means the concentration at half of the fitted maximal effect); conditions: purified GBA, blue fluorogenic substrate, 40 min
How it was run: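 Normal human glucocerebrosidase (0.2 nM) with blue fluorogenic substrate (80 uM final) in citrate/phosphate pH 5.9 with 10mM sodium taurocholate, 0.01% tween-20; 40 min RT, NaOH/glycine stop; fluorescence Ex 365/Em 440; AC50 from a titration from 0.6 nM upwards.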

[2] = AP1 Signaling Pathway (AID 357); conditions: ME-180 AP-1-bla reporter, EGF-induced, beta-lactamase ratio, 5 h; at 7.69 µM (top of the series) unless noted;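 further: ME-180 reporter cells stimulated with EGF at its EC50 level; on the % scale 0 is the no-effect control and ±100 the full control effect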
How it was run: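 Read-out was the 460nm/530nm emission ratio (excitation 405nm) after CCF4 loading for 2.5 hours at room temperature. Cells carried an AP-1-driven beta-lactamase reporter, were stimulated with EC50 EGF plus compound for 5 hours, and AC50 values came from titrations.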

[3] = Stat Signaling Pathway (AID 446); conditions: ME-180 SIE beta-lactamase reporter, IL-6 stimulated, 5 h; at 7.69 µM (top of the series) unless noted;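 further: ME-180 cervical cancer cells given 40 pM IL-6 alongside compound; SIE-controlled beta-lactamase reporter measured as 460/530 nm FRET emission ratio; on the % scale 0 is the no-effect control and ±100 the full control effect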
How it was run: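 Normalization used AC90 stimulation (300 pM IL-6) and AC90 inhibition (125 nM pan-JAK inhibitor at 40 pM IL-6). The underlying signal is SIE-driven beta-lactamase in ME-180 cells after 5 h IL-6 exposure with compound.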

[4] = biological target: Glucocorticoid receptor (Homo sapiens) (UniProt P04150); assay: GR-GFP Redistribution (AID 450;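 active means compounds whose dose series gives a full or clear partial fitted curve of increased nuclear translocation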; further: potency means the concentration at half of the fitted maximal effect); conditions: U2OS GR-GFP nuclear translocation, laser cytometry, 2 h
[5] = biological target: Glucocorticoid receptor (Homo sapiens) (UniProt P04150); assay: GR-EFC Redistribution (AID 451; calls by dose curve; further: potency means the concentration at half of the fitted maximal effect); conditions: CHO-K1 GR-EFC translocation, beta-gal luminescence, 2 h
How it was run: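 CHO-K1 cells stably expressing nuclear-localized β-gal enzyme acceptor and GR fused C-terminally to the enzyme donor fragment; ligand-driven nuclear translocation restores β-gal by complementation. Compounds titrated up to 46 uM final, 2 h at 37 °C; luminescence read.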

[6] = biological target: Mitogen-activated protein kinase 10 (Mus musculus) (UniProt Q61831); assay: JNK3 AlphaScreen Assay (AID 530); conditions: JNK3 lysate, c-Jun phosphorylation; series mostly up to 11.4 µM;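 further: kinase came from lysate of stimulated human HepG2 cells; signal reports phosphorylation of biotinylated GST-cJun 1-79 at Ser73 with 10 µM ATP; on the % scale 0 is the no-effect control and ±100 the full control effect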
How it was run: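 Biotinylated GST-cJun(1-79) served as substrate for JNK3 in HepG2 lysates stimulated with IL-1beta and TNF-alpha. ATP was 10 uM final, pH 7.6. Ser73 phosphorylation was quantified by AlphaScreen (680 nm excitation).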

[7] = biological target: 3',5'-cyclic-AMP phosphodiesterase 4B (Homo sapiens) (UniProt Q07343); assay: qHTS Assay for Inhibitors of PDE-IV (AID 607; active means well fitted activation curve with a large enough effect in the main read-out, with a control signal flat, not every such curve was filed as active; further: % of control where 0% means no effect); conditions: HEK293 ACTOne CNG channel cells, membrane potential fluorescence; series mostly up to 22.9 µM
How it was run: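 HEK293 ACTOne cells with CNG channel (1000/well), endogenous PDE4; membrane potential dye, compounds up to 22.9 uM final. Fluorescence Ex 535/Em 590; RO 20-1724 (100 uM final) as reference.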

[8] = biological target: Cytochrome P450 3A4 (Homo sapiens) (UniProt P08684); assay: qHTS Assay for Inhibitors and Substrates of Cytochrome P450 3A4 (AID 884; active means well fitted curve in the direction sought with a large enough effect; an effect the other way counts as inactive or inconclusive; further: potency means the concentration at half of the fitted maximal effect; nearly all actives have a fitted effect of over 50% in size); conditions: recombinant CYP3A4, Luciferin-PPXE luminescence; series mostly up to 57.1 µM
How it was run: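 Luminescent readout of luciferin produced by CYP3A4 (20 nM) dealkylation of Luciferin-PPXE, 25 uM (its KM). NADPH-driven reaction ran 60 min at RT after 10 min compound preincubation; data scaled to 57 uM ketoconazole as 100% inhibition.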

[9] = biological target: Cytochrome P450 3A4 (Homo sapiens) (UniProt P08684); assay: qHTS Assay for Activators of Cytochrome P450 3A4 (AID 885; active means well fitted curve in the direction sought with a large enough effect; an effect the other way counts as inactive or inconclusive; further: nearly all actives have a fitted effect of over 65% in size); conditions: recombinant CYP3A4, Luciferin-PPXE luminescence, 60 min; series mostly up to 11.4 µM
How it was run: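 Human CYP3A4 dealkylates Luciferin-PPXE to luciferin, which luciferase detection converts to light. Substrate was at its KM (25uM), buffer 200mM KPO4, reaction 60 min at RT.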

[10] = qHTS Assay for Identification of Small Molecule Agonists for Hypoxia Response Element Signaling Pathway (AID 914; active means well fitted activation curve with a large enough effect in the signal ratio, with a control signal flat, not every such curve was filed as active; the % refers to the signal ratio; further: % of control where 0% means no effect); conditions: ME-180 (cervical carcinoma) HRE-bla reporter, beta-lactamase ratio, CoCl2, 17 h; activation: stronger effect = higher value
How it was run: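 HRE-bla ME-180 cells with beta-lactamase reporter under hypoxia response element, compounds with EC50 CoCl2 for 17 hours at 37 C. CCF4 substrate, 460nm/530nm emission ratio gave %Activity; AC50 from titration series.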

[11] = biological target: Cytochrome P450 2C19 (Homo sapiens) (UniProt P33261); assay: qHTS Assay for Inhibitors and Substrates of Cytochrome P450 2C19 (AID 899; active means well fitted curve in the direction sought with a large enough effect; an effect the other way counts as inactive or inconclusive; further: on the % scale 0 is the no-effect control and ±100 the full control effect; nearly all actives have a fitted effect of over 60% in size); conditions: recombinant CYP2C19, luciferin-H EGE luminescence; series mostly up to 11.4 µM
How it was run: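 Human CYP2C19 (5nM) with Luciferin-H EGE at 10uM (its KM) in 50mM KPO4 was preincubated with compound for 10 min at 37C. NADPH regeneration started a 60 min 37C reaction. Luciferin was read by luminescence, normalized to 57uM ketoconazole.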

[12] = biological target: Cytochrome P450 2D6 (Homo sapiens) (UniProt P10635); assay: qHTS Assay for Inhibitors and Substrates of Cytochrome P450 2D6 (AID 891; active means well fitted curve in the direction sought with a large enough effect; an effect the other way counts as inactive or inconclusive; further: potency means the concentration at half of the fitted maximal effect; nearly all actives have a fitted effect of over 60% in size); conditions: recombinant CYP2D6, luciferin-ME EGE luminescence; series mostly up to 11.4 µM
How it was run: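 Luminescent read-out of luciferin formed by 5 nM human CYP2D6 demethylating 30 uM Luciferin-ME EGE (Km level) over 60 min at room temperature after NADPH regeneration addition. Data normalized to full inhibition by 1.43 uM quinidine.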

[13] = biological target: Cytochrome P450 2C9 (Homo sapiens) (UniProt P11712); assay: qHTS Assay for Inhibitors and Substrates of Cytochrome P450 2C9 (AID 883; active means well fitted curve in the direction sought with a large enough effect; an effect the other way counts as inactive or inconclusive; further: potency means the concentration at half of the fitted maximal effect; nearly all actives have a fitted effect of over 60% in size); conditions: recombinant CYP2C9, luciferin-H luminescence, 60 min; series mostly up to 11.4 µM
How it was run: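 Human CYP2C9 (10nM) hydroxylated Luciferin-H (100uM, at its KM) to luciferin in 25mM KPO4. Compound was preincubated 10 min at 37C, then NADPH regeneration started a 60 min reaction at 37C. Luminescence was read after detection reagent, normalized to 57uM sulphaphenazole.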

Chain of Lysosomal acid glucosylceramidase (Homo sapiens) (P04062 whole entry, looked up): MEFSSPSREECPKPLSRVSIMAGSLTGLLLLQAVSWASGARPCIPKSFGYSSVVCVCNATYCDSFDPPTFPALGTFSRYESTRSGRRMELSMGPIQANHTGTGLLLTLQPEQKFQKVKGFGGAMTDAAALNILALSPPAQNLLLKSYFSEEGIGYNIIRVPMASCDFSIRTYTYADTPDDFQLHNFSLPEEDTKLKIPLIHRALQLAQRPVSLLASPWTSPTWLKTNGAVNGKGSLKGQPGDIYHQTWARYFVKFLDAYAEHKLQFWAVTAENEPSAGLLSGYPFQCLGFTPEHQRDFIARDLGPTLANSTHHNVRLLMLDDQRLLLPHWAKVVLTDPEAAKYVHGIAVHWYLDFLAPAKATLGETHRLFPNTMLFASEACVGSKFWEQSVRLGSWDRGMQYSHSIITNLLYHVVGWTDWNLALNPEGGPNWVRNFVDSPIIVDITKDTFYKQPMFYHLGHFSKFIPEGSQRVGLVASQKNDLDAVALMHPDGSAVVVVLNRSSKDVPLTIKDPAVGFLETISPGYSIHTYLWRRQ
Chain of Cytochrome P450 3A4 (Homo sapiens) (P08684 whole entry, looked up): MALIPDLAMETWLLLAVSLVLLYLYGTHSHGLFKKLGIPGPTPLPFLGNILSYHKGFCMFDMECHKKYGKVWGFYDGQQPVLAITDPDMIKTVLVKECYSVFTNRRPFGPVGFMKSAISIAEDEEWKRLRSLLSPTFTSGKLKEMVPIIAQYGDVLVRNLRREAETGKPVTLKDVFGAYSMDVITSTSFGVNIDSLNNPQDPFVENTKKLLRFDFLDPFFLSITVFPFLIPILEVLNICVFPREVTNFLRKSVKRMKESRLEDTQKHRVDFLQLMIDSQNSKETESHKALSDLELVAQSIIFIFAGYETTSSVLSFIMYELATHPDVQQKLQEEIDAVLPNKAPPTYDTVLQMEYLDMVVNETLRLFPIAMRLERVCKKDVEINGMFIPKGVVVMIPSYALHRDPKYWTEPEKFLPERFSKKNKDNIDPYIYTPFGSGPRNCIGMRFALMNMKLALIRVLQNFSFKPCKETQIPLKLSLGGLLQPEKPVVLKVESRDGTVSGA
Chain of 3',5'-cyclic-AMP phosphodiesterase 4B (Homo sapiens) (Q07343 whole entry, looked up): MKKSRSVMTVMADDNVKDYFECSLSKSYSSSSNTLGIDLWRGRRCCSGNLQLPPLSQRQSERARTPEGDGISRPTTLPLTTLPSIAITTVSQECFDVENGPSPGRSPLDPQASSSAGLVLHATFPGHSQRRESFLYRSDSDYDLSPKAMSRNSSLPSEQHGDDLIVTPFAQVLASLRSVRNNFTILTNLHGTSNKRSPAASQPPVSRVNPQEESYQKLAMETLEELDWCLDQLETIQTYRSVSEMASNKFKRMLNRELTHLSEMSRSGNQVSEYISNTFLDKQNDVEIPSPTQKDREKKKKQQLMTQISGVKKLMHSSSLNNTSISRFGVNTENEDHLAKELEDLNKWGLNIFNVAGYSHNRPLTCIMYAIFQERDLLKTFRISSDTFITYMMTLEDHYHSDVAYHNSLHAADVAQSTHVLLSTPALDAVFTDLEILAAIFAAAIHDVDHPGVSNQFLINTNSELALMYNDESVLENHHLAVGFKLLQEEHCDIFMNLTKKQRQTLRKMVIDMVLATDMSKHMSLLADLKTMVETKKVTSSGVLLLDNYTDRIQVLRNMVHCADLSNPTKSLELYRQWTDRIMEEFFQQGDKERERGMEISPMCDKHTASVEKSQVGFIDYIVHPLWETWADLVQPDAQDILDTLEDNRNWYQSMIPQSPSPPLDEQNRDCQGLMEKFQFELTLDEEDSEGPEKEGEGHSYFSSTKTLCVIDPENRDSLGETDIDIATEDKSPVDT
Chain of Glucocorticoid receptor (Homo sapiens) (P04150 whole entry, looked up, the tested form may be a part): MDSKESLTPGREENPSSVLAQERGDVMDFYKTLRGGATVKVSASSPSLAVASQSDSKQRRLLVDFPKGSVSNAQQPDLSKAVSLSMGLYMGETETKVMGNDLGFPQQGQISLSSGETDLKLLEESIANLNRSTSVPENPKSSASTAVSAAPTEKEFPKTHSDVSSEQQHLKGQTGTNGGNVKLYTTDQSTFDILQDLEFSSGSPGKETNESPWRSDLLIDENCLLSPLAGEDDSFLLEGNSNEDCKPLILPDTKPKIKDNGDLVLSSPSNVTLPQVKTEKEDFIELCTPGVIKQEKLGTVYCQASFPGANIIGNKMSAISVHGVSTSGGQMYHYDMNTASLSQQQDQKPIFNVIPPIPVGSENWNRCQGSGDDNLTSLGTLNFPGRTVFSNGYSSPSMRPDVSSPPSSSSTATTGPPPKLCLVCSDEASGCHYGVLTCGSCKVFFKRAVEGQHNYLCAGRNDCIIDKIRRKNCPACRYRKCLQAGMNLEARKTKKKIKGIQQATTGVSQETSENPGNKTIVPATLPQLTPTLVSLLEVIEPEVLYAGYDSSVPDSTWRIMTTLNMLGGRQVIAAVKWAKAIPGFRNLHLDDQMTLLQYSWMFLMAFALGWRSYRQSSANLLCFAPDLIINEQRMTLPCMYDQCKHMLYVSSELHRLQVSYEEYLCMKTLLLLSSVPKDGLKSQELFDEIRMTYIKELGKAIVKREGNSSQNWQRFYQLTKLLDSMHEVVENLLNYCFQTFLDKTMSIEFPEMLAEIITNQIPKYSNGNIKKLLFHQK
Chain of Cytochrome P450 2C19 (Homo sapiens) (P33261 whole entry, looked up): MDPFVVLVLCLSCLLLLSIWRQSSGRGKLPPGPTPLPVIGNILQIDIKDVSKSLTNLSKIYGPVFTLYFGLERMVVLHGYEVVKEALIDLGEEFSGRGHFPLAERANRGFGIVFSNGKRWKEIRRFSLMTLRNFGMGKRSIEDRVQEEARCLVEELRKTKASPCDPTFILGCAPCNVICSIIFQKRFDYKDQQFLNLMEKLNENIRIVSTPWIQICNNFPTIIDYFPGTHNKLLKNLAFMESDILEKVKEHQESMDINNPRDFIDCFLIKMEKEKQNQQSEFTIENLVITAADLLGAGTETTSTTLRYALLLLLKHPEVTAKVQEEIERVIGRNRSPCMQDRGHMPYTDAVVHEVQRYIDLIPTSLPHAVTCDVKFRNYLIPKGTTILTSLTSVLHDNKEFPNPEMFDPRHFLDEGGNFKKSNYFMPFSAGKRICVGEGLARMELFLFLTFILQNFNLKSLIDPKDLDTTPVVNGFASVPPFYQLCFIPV
Chain of Cytochrome P450 2D6 (Homo sapiens) (P10635 whole entry, looked up): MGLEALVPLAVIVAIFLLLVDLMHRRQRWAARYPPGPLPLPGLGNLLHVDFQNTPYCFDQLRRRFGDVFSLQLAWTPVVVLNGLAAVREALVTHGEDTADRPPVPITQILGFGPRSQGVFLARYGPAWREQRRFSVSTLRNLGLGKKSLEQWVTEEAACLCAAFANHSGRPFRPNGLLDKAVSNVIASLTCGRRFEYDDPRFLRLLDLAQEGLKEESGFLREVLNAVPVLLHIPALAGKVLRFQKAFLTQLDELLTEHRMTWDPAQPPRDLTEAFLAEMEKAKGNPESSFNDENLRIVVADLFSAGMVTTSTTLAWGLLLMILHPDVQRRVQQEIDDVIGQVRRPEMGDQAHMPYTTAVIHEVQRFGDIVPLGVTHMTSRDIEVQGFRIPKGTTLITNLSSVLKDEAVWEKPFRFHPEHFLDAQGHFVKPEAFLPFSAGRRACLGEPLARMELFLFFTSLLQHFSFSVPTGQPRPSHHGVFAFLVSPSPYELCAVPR
Chain of Cytochrome P450 2C9 (Homo sapiens) (P11712 whole entry, looked up): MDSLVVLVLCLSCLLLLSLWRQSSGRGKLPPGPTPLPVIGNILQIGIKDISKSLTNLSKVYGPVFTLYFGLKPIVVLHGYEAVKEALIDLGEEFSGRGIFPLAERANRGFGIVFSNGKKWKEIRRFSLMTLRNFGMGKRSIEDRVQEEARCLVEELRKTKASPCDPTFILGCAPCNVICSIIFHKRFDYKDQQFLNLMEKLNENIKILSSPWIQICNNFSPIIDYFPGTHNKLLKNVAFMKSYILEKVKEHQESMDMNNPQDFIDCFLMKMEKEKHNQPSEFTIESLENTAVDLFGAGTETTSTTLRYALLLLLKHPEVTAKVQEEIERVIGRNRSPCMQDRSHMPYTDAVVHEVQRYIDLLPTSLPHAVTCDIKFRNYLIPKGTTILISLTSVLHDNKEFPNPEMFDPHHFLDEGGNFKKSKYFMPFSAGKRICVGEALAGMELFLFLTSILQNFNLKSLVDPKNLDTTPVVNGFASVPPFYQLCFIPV

SMILES | Potency [1] | activity change, negative = inhibition [2] [%] | activity, negative = inhibition [3] [%] | Potency [4] [µM] | Potency [5] [µM] | Potency [6] | Potency [7] | Potency [8] | Potency [9] | activation [10] [%] | Potency [11] | Potency [12] | Potency [13]
O=C(O)C1C(C(=O)O)C(C(=O)O)C1C(=O)O (stereo unspecified) | > 11.4 µM | -0.701 | 0.791 | > 46 | > 9.22 | inactive | inactive |  |  |  |  |  | 
CC(=O)Nc1ccc2c(c1)/C(=C/c1ccc([N+](C)(C)C)cc1)c1ccccc1-2 | 9.02 µM (active) | -9.13 | 4.17 | > 46 | > 9.22 | inactive | inactive |  |  |  |  |  | 
CN(C)Cc1cc(C(F)(F)F)ccc1C(O)(c1ccccc1)c1ccccc1 | > 11.4 µM | 19.8 | 9.65 | > 46 | > 9.22 | inactive | inactive | 0.794 µM (active) | inactive | 25.7 |  |  | 
COc1ccc(N(CC(=O)O)N=O)cc1 | > 11.4 µM | 1.5 | 2.83 | > 46 | > 9.22 | inactive | inactive |  |  | 10.3 | inactive |  | 
O=C1c2ccccc2-c2ccc(N(Cc3ccc(Br)cc3)Cc3ccc(Br)cc3)cc21 | > 11.4 µM | -16.3 | 4.89 | > 46 | > 9.22 |  | inactive |  |  |  |  |  | 
c1cc(CSc2ncnc3nc[nH]c23)ccn1 | > 11.4 µM | 10.4 | -2.3 | > 46 |  | inactive | inactive |  |  | -3.44 |  |  | 
C=C(CC(=O)O)C(=O)O (tested in a mixture with another compound) | > 11.4 µM | 6.49 | -4.69 | > 46 | > 9.22 | inactive | inactive |  |  |  |  |  | 
NC(Cc1ccccc1)(C(=O)O)C(=O)O | > 11.4 µM | 4.48 | -6.13 | > 46 | > 9.22 | inactive | inactive |  |  |  |  |  | 
O=C(O)C(Cl)(c1ccccc1)c1ccccc1 | > 11.4 µM | 1.69 | -5.62 | > 46 |  | inactive | inactive |  |  |  |  |  | 
COc1ccc(CC[N@+]2(C)COc3cc4oc(=O)cc(C)c4cc3C2)cc1OC | 11 µM | 10.2 | 5.96 | > 46 | > 9.22 |  | inactive |  |  |  |  |  | 
O=C(O)CC[P+](c1ccccc1)(c1ccccc1)c1ccccc1 | > 11.4 µM | 2.51 | 4.75 | > 46 | > 9.22 | inactive |  |  |  |  | inactive |  | 
Clc1ccc(CSC2=NCCN2)cc1Cl | > 11.4 µM | -9.06 | -8 | > 46 | > 9.22 | inactive | inactive |  |  |  |  | 3.16 µM (active) | 
COc1ccc(NCc2c(O)ccc3ccccc23)cc1 | > 11.4 µM | -6.4 | -5.4 | > 46 | > 9.22 | inactive | inactive |  |  |  |  |  | 
O=c1[nH]c(SCc2cccc([N+](=O)[O-])c2)nc2nc[nH]c12 | > 11.4 µM | -0.65 | 8.09 | > 46 | > 9.22 | inactive | inactive |  | inactive |  |  |  | 
CN(C)Cc1cc(C(C)(C)C)cc(CN(C)C)c1O | > 11.4 µM | 12.4 | -1.5 | > 46 | > 9.22 | inactive | inactive |  |  |  |  |  | 
NS(=O)(=O)c1ccc(N=Nc2ncccc2O)cc1 | > 11.4 µM | 7.11 | 5.47 | > 46 | > 9.22 | inactive | inactive |  | inactive |  |  |  | 
O=C(c1[nH]o[n+](=O)c1C(=O)c1csc2ccccc12)c1csc2ccccc12 | > 11.4 µM | 3.39 | -7.78 | > 46 | > 9.22 | inactive | inactive |  | inactive |  |  |  | 1.58 µM (active)
O=S1(=O)CCN(Cc2ccccn2)CC1 | > 11.4 µM | 0.374 | -10.3 | > 46 | > 9.22 | inactive | inactive |  |  |  |  |  | 
c1ccc(CN2CC[C@@H](CNc3ncnc4ccccc34)C2)cc1 | > 11.4 µM | 3.93 | 8.92 | > 46 | > 9.22 | inactive | inactive |  |  |  |  | 0.794 µM (active) | 

Reference: PubChem BioAssay (NCATS)
